Results filed as inconclusive are left out. Where a call stands in place of a potency, no number is given. A number with no mark means an inactive call. The source made the active and inactive calls. Unless noted, the call rests on the fitted dose curve; in most records, active means well fitted curve in the direction sought with a large enough effect in the repeat runs; inconclusive means weak or mixed curves; inactive means no such curve, though single readings can be large; an effect the other way counts as inactive or inconclusive.
Legend:
[1] = qHTS assay to identify small molecule antagonists of the retinoid acid receptor (RAR) signaling pathway - cell viability counter screen (AID 1159551); further: nearly all actives have a fitted effect of over 35% in size; further: potency means the concentration at half of the fitted maximal effect
Method in brief: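 Viability of C3RL4 cells is quantified from ATP by luminescence after 6 h treatment at 37 C with compounds and 1 uM retinol.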

[2] = qHTS assay to identify small molecule antagonists of the retinoic acid receptor (RAR) signaling pathway (AID 1159552; further: nearly all actives have a fitted effect of over 50% in size; further: potency means the concentration at half of the fitted maximal effect)
Method in brief: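 Quantitative HTS in C3RL4 RARE-luciferase reporter cells. Compounds were added with 1 uM (final) retinol; luminescence was read after 6 hr.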

[3] = qHTS assay to identify small molecule agonists of the retinoic acid receptor (RAR) signaling pathway (AID 1159553); further: potency means the concentration at half of the fitted maximal effect
Method in brief: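 Compounds dissolved in DMSO were pinned onto C3RL4 cells seeded the previous day, and plates were held 6 hr at 37 C. RARE-driven luciferase output was then read by luminescence.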

[4] = molecular target: Luciferin 4-monooxygenase (Photinus pyralis) (UniProt P08659); assay: qHTS assay to identify small molecule inhibitors of firefly luciferase (AID 1224835); further: nearly all actives have a fitted effect of over 25% in size; further: potency means the concentration at half of the fitted maximal effect
Method in brief: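 Biochemical qHTS: compounds run as interplate titrations against purified firefly enzyme, with D-luciferin and ATP each at its KM concentration. Light output recorded by CCD imaging.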

[5] = qHTS assay to identify small molecule agonists of the constitutive androstane receptor (CAR) signaling pathway - cell viability counter screen (AID 1224836); further: nearly all actives have a fitted effect of over 45% in size; further: potency means the concentration at half of the fitted maximal effect
Method in brief: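 Counter screen multiplexed with the CAR reporter readout: HepG2 cells co-transfected with hCAR and the CYP2B6-2.2kb construct receive a 15-concentration compound series and 0.75 uM PK11195 (final), then CellTiter-Fluor fluorescence is read after 23 h.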

[6] = qHTS assay to identify small molecule antagonists of the constitutive androstane receptor (CAR) signaling pathway - cell viability counter screen (AID 1224837); further: nearly all actives have a fitted effect of over 45% in size; further: potency means the concentration at half of the fitted maximal effect
Method in brief: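 In quantitative HTS format, compounds at 15 concentrations were applied to HepG2 cells double-transfected with hCAR and CYP2B6-2.2kb under 50 nM CITCO stimulation; live-cell protease activity was read after 23 hr via CellTiter-Fluor.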

[7] = molecular target: Nuclear receptor subfamily 1 group I member 3 (Homo sapiens) (UniProt Q14994); assay: qHTS assay to identify small molecule antagonists of the constitutive androstane receptor (CAR) signaling pathway (AID 1224838); further: nearly all actives have a fitted effect of over 40% in size; further: potency means the concentration at half of the fitted maximal effect
Method in brief: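 CITCO-stimulated (50 nM final) HepG2 cells stably transfected with hCAR and CYP2B6-2.2kb luciferase were exposed to compounds at 15 concentrations for 24 h at 37 C/5% CO2. A luciferase reagent was added and luminescence recorded after 30 min.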

[8] = molecular target: Thyrotropin receptor (Homo sapiens) (UniProt P16473); assay: qHTS assay to identify small molecule agonists of the thyroid stimulating hormone receptor (TSHR) signaling pathway (AID 1224843; calls by dose curve; further: nearly all actives have a fitted effect of over 45% in size; further: potency means the concentration at half of the fitted maximal effect)
Method in brief: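 Agonist-mode screen: TSHR HEK293 cells received test chemicals for half an hour at room temperature, then HTRF cAMP detection reagents for one hour prior to fluorescence measurement. Each chemical ran as a 15-concentration series, triplicated.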

[9] = qHTS assay to identify small molecule agonists of the RXR signaling pathway - cell viability counter screen (AID 1159529); further: potency means the concentration at half of the fitted maximal effect; nearly all actives have a fitted effect of over 50% in size
Method in brief: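 Cell viability is measured by CellTiter-Glo luminescence, 30 min at room temperature, in wells already read for beta-lactamase. Engineered HEK 293T cells (RXR-alpha-UAS-bla) are dosed 16 hr at 37 C. Tetraoctyl ammonium bromide serves as positive control.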

[10] = qHTS assay to identify small molecule antagonists of the estrogen related receptor (ERR) signaling pathway from Tox21 library - cell viability counter screen (AID 1224834); further: potency means the concentration at half of the fitted maximal effect; nearly all actives have a fitted effect of over 30% in size
Method in brief: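 In this quantitative HTS format, ERR cells receive compounds in DMSO and are incubated for 17.5 h at 37 C. Live-cell protease activity is then detected with CellTiter-Fluor.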

[11] = molecular target: Nuclear receptor subfamily 1 group I member 3 (Homo sapiens) (UniProt Q14994); assay: qHTS assay to identify small molecule agonists of the constitutive androstane receptor (CAR) signaling pathway (AID 1224839); further: nearly all actives have a fitted effect of over 15% in size; further: potency means the concentration at half of the fitted maximal effect
Method in brief: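 A 15-concentration quantitative screen uses HepG2 cells co-transfected stably with human CAR and CYP2B6-2.2kb reporter. Treatment lasts 24 h with 0.75 uM PK11195 final present; ONE-Glo luminescence is the signal.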

[12] = qHTS assay to identify small molecule antagonists of the estrogen related receptor signaling pathway with the pleiotropic PPARgamma coactivator (PGC) from Tox21 10K library - cell viability counter screen (AID 1224840; active means well fitted cell-killing curve with a large enough effect in the repeat runs, not every such curve was filed as active; further: potency means the concentration at half of the fitted maximal effect; nearly all actives have a fitted effect of over 40% in size)
Method in brief: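 Viability counter screen, PGC/ERR cells: 17.5 h compound exposure at 37 C, CellTiter-Fluor fluorescence endpoint.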

[13] = qHTS assay to identify small molecule antagonists of the estrogen related receptor signaling pathway with the pleiotropic PPARgamma coactivator (PGC) from Tox21 10K library (AID 1224841; call rule not given here; further: actives are mostly falling curves and most rising ones were filed inactive; nearly all actives have a fitted effect of over 50% in size; further: potency means the concentration at half of the fitted maximal effect)
Method in brief: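 In the PGC/ERR line, DMSO solutions of test chemicals are pin-delivered to 2,000 cells/well six hours after dispensing. Following eighteen hours' incubation, One-Glo reagent is added and luminescence recorded.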

[14] = qHTS assay to identify small molecule agonists of the estrogen related receptor signaling pathway with the pleiotropic PPARgamma coactivator (PGC) from Tox21 10K library (AID 1224842); further: nearly all actives have a fitted effect of over 15% in size
Method in brief: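 PGC/ERR reporter cell line, 2,000 cells per well, incubated 6 h at 37 C before 23 nL compound in DMSO was added. After 18 h at 37 C, One-Glo luminescence read following 30 min at room temperature.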

[15] = qHTS assay to identify small molecule antagonists of the estrogen related receptor (ERR) signaling pathway (AID 1224819; further: potency means the concentration at half of the fitted maximal effect; nearly all actives have a fitted effect of over 50% in size)
Method in brief: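 ERR reporter cells were plated at 2,000 cells/well and left 6 h at 37 C/5% CO2 before pin-tool transfer of compounds in DMSO. After 18 h at 37 C, One-Glo was added and luminescence was read 30 min later at room temperature.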

[16] = qHTS assay to identify small molecule agonists of the estrogen related receptor (ERR) signaling pathway (AID 1224820)
Method in brief: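 An ERR cell line provided by NTP was seeded at 2,000 cells per well and allowed to settle for 6 h before compounds in DMSO were added. After 18 h at 37 C, luciferase activity was measured by One-Glo luminescence.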

[17] = qHTS assay to identify small molecule agonists of the estrogen related receptor signaling pathway with the pleiotropic PPARgamma coactivator (PGC) (AID 1224823)
Method in brief: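 Compounds dissolved in DMSO are added by pin tool to PGC/ERR cells that have settled for 6 h, and incubation continues 18 h at 37 C. Reporter output is measured as One-Glo luminescence.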

Chain of Thyrotropin receptor (Homo sapiens) (P16473 whole entry, looked up): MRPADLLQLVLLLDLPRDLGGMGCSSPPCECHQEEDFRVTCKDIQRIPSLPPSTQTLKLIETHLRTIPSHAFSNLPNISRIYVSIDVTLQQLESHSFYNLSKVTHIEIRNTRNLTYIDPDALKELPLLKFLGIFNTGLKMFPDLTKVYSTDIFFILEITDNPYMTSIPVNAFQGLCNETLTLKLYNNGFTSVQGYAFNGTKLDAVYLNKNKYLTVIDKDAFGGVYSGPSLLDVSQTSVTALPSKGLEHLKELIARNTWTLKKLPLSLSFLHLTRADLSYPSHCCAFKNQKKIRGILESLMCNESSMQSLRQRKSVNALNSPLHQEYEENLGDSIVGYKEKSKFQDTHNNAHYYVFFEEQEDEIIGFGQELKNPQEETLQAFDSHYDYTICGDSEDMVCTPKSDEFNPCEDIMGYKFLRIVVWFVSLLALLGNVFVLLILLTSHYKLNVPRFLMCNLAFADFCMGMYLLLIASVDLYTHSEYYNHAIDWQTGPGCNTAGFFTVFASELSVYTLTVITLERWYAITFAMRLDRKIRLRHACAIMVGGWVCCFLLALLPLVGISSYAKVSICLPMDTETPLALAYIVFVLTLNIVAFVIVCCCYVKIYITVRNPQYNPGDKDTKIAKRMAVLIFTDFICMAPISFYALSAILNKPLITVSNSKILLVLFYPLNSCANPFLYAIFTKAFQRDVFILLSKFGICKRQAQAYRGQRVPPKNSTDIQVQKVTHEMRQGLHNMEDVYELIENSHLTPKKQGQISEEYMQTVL
Chain of Luciferin 4-monooxygenase (Photinus pyralis) (P08659 whole entry, looked up): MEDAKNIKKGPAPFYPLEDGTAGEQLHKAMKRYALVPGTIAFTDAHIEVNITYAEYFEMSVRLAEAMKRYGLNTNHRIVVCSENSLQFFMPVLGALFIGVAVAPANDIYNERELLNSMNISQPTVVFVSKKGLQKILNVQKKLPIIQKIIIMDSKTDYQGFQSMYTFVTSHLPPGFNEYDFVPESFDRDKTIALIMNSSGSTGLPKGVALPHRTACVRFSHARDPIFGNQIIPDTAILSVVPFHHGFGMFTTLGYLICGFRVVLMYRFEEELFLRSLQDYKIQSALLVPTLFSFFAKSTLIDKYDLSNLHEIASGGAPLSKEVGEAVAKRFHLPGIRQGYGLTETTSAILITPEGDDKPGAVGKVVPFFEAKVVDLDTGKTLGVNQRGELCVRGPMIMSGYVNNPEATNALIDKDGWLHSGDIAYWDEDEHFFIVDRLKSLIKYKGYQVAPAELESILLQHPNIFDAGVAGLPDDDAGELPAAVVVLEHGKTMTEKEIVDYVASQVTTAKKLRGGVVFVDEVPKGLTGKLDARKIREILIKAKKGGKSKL
Chain of Nuclear receptor subfamily 1 group I member 3 (Homo sapiens) (Q14994 whole entry, looked up): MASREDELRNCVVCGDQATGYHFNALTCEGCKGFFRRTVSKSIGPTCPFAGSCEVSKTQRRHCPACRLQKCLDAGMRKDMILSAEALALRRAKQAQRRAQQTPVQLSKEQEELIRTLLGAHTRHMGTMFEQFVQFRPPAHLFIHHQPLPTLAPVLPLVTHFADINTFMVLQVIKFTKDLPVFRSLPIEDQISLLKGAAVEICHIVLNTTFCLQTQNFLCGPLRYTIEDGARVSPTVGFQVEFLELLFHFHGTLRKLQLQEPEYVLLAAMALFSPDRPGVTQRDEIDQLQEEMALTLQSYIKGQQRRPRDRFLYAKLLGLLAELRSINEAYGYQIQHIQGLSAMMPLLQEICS

Compound	Potency [1]	Potency [2]	Potency [3]	Potency [4]	Potency [5]	Potency [6]	Potency [7]	Potency [8]	Potency [9]	Potency [10]	Potency [11]	Potency [12]	Potency [13]	Potency [14]	Potency [15]	outcome [16]	outcome [17]
OCCCCCCCCCCCCBr	inactive	inactive	inactive	inactive	inactive	inactive	inactive	inactive									
Oc1cccc(-c2c3nc(c(-c4cccc(O)c4)c4ccc([nH]4)c(-c4cccc(O)c4)c4nc(c(-c5cccc(O)c5)c5ccc2[nH]5)CC4)C=C3)c1					5.96 µM (active)	5.31 µM (active)	inactive		23.9 µM (active)	10.6 µM (active)	inactive	10.6 µM (active)					
NNc1nc(-c2ccccc2)cs1	inactive	inactive	70.5 µM (active)	32.6 µM (active)	inactive	inactive	inactive	inactive		7.05 µM (active)	49.9 µM (active)		inactive				
CC(C)c1ccc2c(c1)CC[C@H]1[C@](C)(CN)CCC[C@]21C				inactive		68.6 µM (active)		inactive	21.9 µM (active)					inactive			
CC[C@@]1(O)C(=O)OCc2c1cc1n(c2=O)Cc2cc3c(CN(C)C)c(O)ccc3nc2-1	inactive	3.76 µM (active)	inactive	inactive			0.15 µM (active)	inactive			inactive		16.8 µM (active)	inactive	0.75 µM (active)	inactive	inactive
CCCCCCCCn1sc(Cl)c(Cl)c1=O	13.7 µM (active)	27.3 µM (active)		3.56 µM (active)	30.6 µM (active)	30.6 µM (active)	27.3 µM (active)	inactive			inactive						
COc1cc(-c2nc(NC(=O)c3cc4cc(C)cc(C)c4n3CC(=O)O)sc2CCC2CCCCC2)c(OC)cc1Cl				inactive				inactive	20.1 µM (active)	49.9 µM (active)	inactive	39.7 µM (active)		inactive			
CC(C)(C)c1ccc(C(=O)CCCN2CCC(OC(c3ccccc3)c3ccccc3)CC2)cc1					29.8 µM (active)	29.8 µM (active)		11.9 µM (active)	15.1 µM (active)	23.7 µM (active)	inactive	29.8 µM (active)					
C=CC(=O)OCCn1c(=O)n(CCOC(=O)C=C)c(=O)n(CCOC(=O)C=C)c1=O				inactive	48.6 µM (active)	19.3 µM (active)	24.3 µM (active)	27.3 µM (active)	24.5 µM (active)	17.2 µM (active)	inactive	15.4 µM (active)		inactive			
Fc1ccc(C(c2ccc(F)cc2)N2CCN(C/C=C/c3ccccc3)CC2)cc1	inactive	inactive		inactive	inactive	inactive	inactive	inactive		26.6 µM (active)	inactive				19.6 µM (active)	inactive	inactive

Source: PubChem BioAssay (Tox21)
